An excerpt weighted towards active compounds, which were near 0.86% of everything screened.
Tb PGK inh: inhibitors of T. brucei phosphoglycerate kinase; P07378; PGK/GAPDH coupled, Kinase-Glo luminescence, 60 min; 0.043% of 380,000 active; Potency, µM (doses to about 57.5 µM), for inactives: at the highest dose activity change, negative = inhibition, usual class: inhibitors; AID 602233; note: nearly all actives have a fitted effect of over 60% in size
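Luminescent ATP detection (Kinase-Glo Plus) follows a 60-minute room-temperature incubation, with wells lacking PGK as controls. Buffer: 100 mM TEA (pH 7.6), 5 mM MgCl2, 0.01% Tween-20. Coupling enzyme GAPDH (100 nM final) supplies unstable 1,3-BPG in-well.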
RECQ1 inh: inhibitors of human RECQ1 DNA helicase; P46063; 0.54% of 240,000 active; AID 2549; Potency, µM (top dose mostly 57.3 µM), inactives show at the top dose activity, negative = inhibition, most hits filed as inhibitors; RECQ1 DNA unwinding, red fluorescence kinetic read;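 note: plate controls were vehicle for no effect and no enzyme for full effect; nearly all actives have a fitted effect of over 30% in size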
Target sequence (P46063 whole entry, looked up): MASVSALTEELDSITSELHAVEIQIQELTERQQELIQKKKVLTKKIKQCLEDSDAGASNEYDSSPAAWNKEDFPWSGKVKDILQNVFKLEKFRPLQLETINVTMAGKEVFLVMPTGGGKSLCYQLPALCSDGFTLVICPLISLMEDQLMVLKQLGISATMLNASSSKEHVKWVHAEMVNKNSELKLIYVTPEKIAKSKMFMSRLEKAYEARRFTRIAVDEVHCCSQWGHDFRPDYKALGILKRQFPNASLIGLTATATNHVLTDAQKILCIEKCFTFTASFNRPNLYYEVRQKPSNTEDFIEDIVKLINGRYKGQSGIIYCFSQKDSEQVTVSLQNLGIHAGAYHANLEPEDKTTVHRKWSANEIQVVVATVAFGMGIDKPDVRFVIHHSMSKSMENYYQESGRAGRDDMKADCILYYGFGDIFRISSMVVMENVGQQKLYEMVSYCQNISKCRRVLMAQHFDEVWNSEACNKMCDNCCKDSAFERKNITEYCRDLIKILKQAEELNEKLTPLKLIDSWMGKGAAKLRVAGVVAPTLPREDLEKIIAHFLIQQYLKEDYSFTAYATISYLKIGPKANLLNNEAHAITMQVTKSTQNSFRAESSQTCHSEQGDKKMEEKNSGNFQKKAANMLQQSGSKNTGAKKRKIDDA
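50 nM RECQ1T1 preincubated 15 min with compound in Tris pH 8.0 buffer with MgCl2, DTT, Tween-20 and 2.5 ug/ml poly(dI-dC); started with 200 nM TAMRA/BHQ-2 forked duplex and 2 mM ATP. Unwinding read as fluorescence (525/598 nm), two reads 2 h apart.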
FEN1 inh: inhibitors of human flap endonuclease 1; 0.35% of 390,000 active; AID 588795; Potency, µM (series often up to 114 µM), inactives show top-dose activity change, negative = inhibition, hits mostly inhibitors; Recombinant FEN1 flap cleavage, fluorescence, 15 min; note: nearly all actives have a fitted effect of over 65% in size
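Compounds are tested as a concentration series against 10 nM FEN1; after a 15 min room-temperature preincubation, 50 nM substrate starts cleavage, with plate reads at 0 and 15 min. Normalized responses are fitted by a Hill equation.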
APE1 inh: blocks human APE1 abasic DNA cleavage | P27695 | recombinant APE1, TAMRA/BHQ-2 abasic DNA cleavage fluorescence | Potency, µM (top dose mostly 65.8 µM), for inactives: at the highest dose activity change, negative = inhibition, usual class: inhibitors | 0.35% of 350,000 active;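 note: plate controls were vehicle for no effect and reference inhibitor for full effect; nearly all actives have a fitted effect of over 55% in size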
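Incision of a quenched TAMRA/BHQ-2 THF abasic-site duplex (50 nM) by 0.75 nM APE1, after 15 min compound preincubation, measured as fluorescence increase over three 60 s reads. Values normalized to buffer, DMSO and NSC13755 control wells.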
GLS inh: glutaminase GLS (human) inhibition; O94925; GLS enzymatic activity, qHTS titration; Potency, µM (highest dose often 45.5 µM), inactives show at the highest dose activity change, negative = inhibition, actives largely listed as inhibitors; 0.21% of 410,000 active
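Read-out is an Amplex red fluorescence increase coupled through glutamate oxidase and HRP, measured before and after 30 min room-temperature incubation. hKGA is in 45 mM KH2PO4 (pH 8.2) with 0.02% Tween-20; glutamine added as 1mM solution.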
BLM inh: inhibitors of human Bloom syndrome helicase BLM; 0.2% of 350,000 active; recombinant BLM DNA unwinding, fluorescence dequenching; Potency, µM (top dose mostly 56.1 µM), for inactives: at the top dose activity change, negative = inhibition, hits mostly inhibitors;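 note: plate controls were vehicle for no effect and no enzyme for full effect; nearly all actives have a fitted effect of over 35% in size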
Starred values were filed as active, the others as inactive; i = inactive; ? = inconclusive; . = no result given; [ ] = another dose, or the depositor's remark. Calls come from the whole dose curve; as a rule, active = well fitted curve in the direction sought with a large enough effect; inconclusive = small, poorly fitted or top-dose-only effect, or another doubt; inactive = no such curve, though single readings can be large; an effect the other way counts as inactive or inconclusive. Unless noted, % is set by controls: 0 for no effect and ±100 for the full control effect; potency is the fitted concentration of half-maximal effect.

SMILES	Tb PGK inh	RECQ1 inh	FEN1 inh	APE1 inh	GLS inh	BLM inh
COc1cc2c(NC3CCN(C(C)C)CC3)nc(N3CCCN(C)CC3)nc2cc1OCCCN(C)C	.	.	31.6µM*	.	.	.
O=C(c1nc2ccccn2c1CN1CCN(c2ccccc2O)CC1)N1CCCC1	3.1%	-6.6%	-0.4%	12.6%	3.55µM*	2.6%
Oc1ccccc1Nc1ccccn1	i	6.1%	1.4%	0.7%	12.6µM*	-3.6%
CCc1ccc(-n2nnnc2SCC(=O)Nc2ccc(NC(C)=O)cc2)cc1	-8.3%	.	1.6%	-1.5%	-1.4%	-0.2%
CCn1c(C(=O)N2CCC(C(=O)N3CCN(c4ccc(OC)cc4)CC3)CC2)cc2sccc21	-8.7%	.	-9.9%	.	25.9%	-0.5%
N#Cc1c(-c2ccccc2)nc(SCC(=O)N2c3ccccc3Sc3ccccc32)[nH]c1=O	-15.7%	-8.3%	89.1µM*	-8.6%	26.6%	-18.2%
CSc1nn(Cc2ccc(Br)cc2)c(N(C(C)=O)C(C)=O)c1S(=O)(=O)c1ccccc1	-1.0%	.	-4.5%	.	23.0%	-9.1%
O=C[C@H](O)[C@@H](O)[C@H](O)[C@H](O)CO	.	.	.	-2.1%	.	.
C/C=C\C(=O)Nc1cccc(C2=NOC3(C2)C[C@@H](C(N)=O)N(C(=O)C2(C)CC2)C3)c1 (stereo partly specified)	-5.6%	-3.6%	-0.2%	-7.8%	-7.9%	-1.6%
CC1(C)Cc2c(c(-c3ccco3)[nH]c(=O)c2C#N)CS1	i	31.6µM*	1.2%	-8.7%	-4.3%	-1.7%
COc1cccc(NC(=O)c2ccc3[nH]c(C)cc(=O)c3c2)c1	i	.	-5.8%	.	-8.0%	-2.4%
O=C1c2ccccc2-c2onc3ccc(NCCCn4ccnc4)c1c23	-2.9%[11.5 µM]	28.2µM*	15.8µM*	28.2µM*	-25.8%	35.5µM*
C/C=C(/C)C(=O)Nc1cccc(C2=NOC3(C2)C[C@H](C(N)=O)N(C(=O)c2ccc(Cl)cc2)C3)c1 (stereo partly specified)	3.7%	-7.0%	18.1%	4.4%	-3.3%	-11.2%
C=C(NC(=O)C(=C)NC(=O)c1csc(C2=N[C@@H]3c4csc(n4)[C@H]4NC(=O)c5csc(n5)[C@H]([C@](C)(O)[C@@H](C)O)NC(=O)[C@H]5CSC(=N5)C(=CC)NC(=O)C([C@@H](C)O)NC(=O)c5csc(n5)[C@]3(CC2)NC(=O)[C@H](C)NC(=O)C(=C)NC(=O)[C@H](C)NC(=O)C([C@@H](C)CC)NC2C=Cc3c([C@H](C)O)cc(nc3C2O)C(=O)O[C@@H]4C)n1)C(N)=O (stereo partly specified)	.	.	.	5.1%[21 µM]	.	.
Cc1cccc(/C=C/c2cccs2)n1	.	.	-3.5%	.	.	.
Cc1nc2cccnc2n1-c1cccc(C(=O)N2CCN(c3cccc(Cl)c3)CC2)c1	-9.8%	.	2.6%	.	7.2%	-2.3%
CCOC(=O)[C@H](CCc1ccccc1)NC(C)C(=O)N1CC2(CC1C(=O)O)SCCS2 (stereo partly specified)	.	.	.	.	-1.7%	.
CN1C(=O)c2cccc3c(Cl)ccc(c23)C1=O	-6.6%	-10.7%	-3.1%	1.5%	-6.4%	-3.0%
CC(=O)c1cc(-c2ccccc2)n(CC(=O)NCCc2ccc(C)cc2)c1C	7.6%	.	17.9%	.	-4.2%	-1.1%
O=C(O)Cc1cccc(=O)c(O)c1C(=O)O	12.6µM*	.	?	.	2.24µM*	.
CN(C)c1ccc(/C=C/c2ccc3cc(N)ccc3n2)cc1	.	.	-1.4%	.	.	.
Oc1c(Cl)cc(Cl)c2c1NCCC2	4.0%	-7.6%	?	8.6%	11.2µM*	-4.9%
COC1=CC(=O)C(C2CC(=O)c3c(O)cc(O)cc3O2)=CC1=O (stereo unspecified)	-3.6%	.	50.1µM*	.	29.6%	.
CN(C)c1ccc(N=Cc2ccnc3ccccc23)cc1	.	.	44.7µM*	.	.	.
COc1ccccc1-c1nnc(Nc2nc3c(OC)cccc3s2)o1	-5.4%	?	-10.9%	-7.3%	-4.0%	-0.5%
SMILES	Tb PGK inh	RECQ1 inh	FEN1 inh	APE1 inh	GLS inh	BLM inh
C#CCOCCOCCOCCNc1nc(N2CCN(C(=O)[C@H](Cc3cc4ccccc4[nH]3)n3cc([C@@H](N)CC(C)C)nn3)CC2)nc(N2CCN(C(=O)[C@H](Cc3cc4ccccc4[nH]3)n3cc([C@@H](N)CC(C)C)nn3)CC2)n1	-5.0%	?	-16.1%	3.7%	0.8%	22.4µM*
CC(C)(C)n1ncc2c(=O)n(Cc3ccc(F)cc3Cl)cnc21	.	.	4.8%	16.2%	.	.
COc1ccc(CCn2c(=S)[nH]c(=O)c3c(C)cc(C)nc32)cc1OC	.	.	-2.3%	.	.	.
CN(C)c1ccc(C=Nc2cnc3ccccc3c2)cc1	.	.	4.1%	.	.	.
O=C(O)c1ccc(N/N=C/c2cc(Br)cs2)cc1	1.8%	.	0.3%	0.5%	8.91µM*	-3.2%
CN1C(=O)/C(=C/c2coc3ccc(O)cc3c2=O)SC1=S	-5.1%	-20.9%	-19.7%	4.0%	1.5%	-1.9%
O=C(ONC1=NCCCCC1)c1cccc([N+](=O)[O-])c1	-9.4%	-10.0%	6.0%	-1.4%	22.4µM*	-0.6%
COc1ccc(C(=O)N/N=C/c2sc3ccccc3c2O)cc1	-3.3%	-3.6%	2.4%	2.6%	15.8µM*	-1.9%
Cc1ccc2c3c(cccc13)-c1ccccc1C2=O	-2.1%	-8.9%	?	-8.5%	0.3%	0.9%
Cc1ccc(-c2nnc(N3CCN(C(=O)c4cccs4)CC3)c3ccccc23)cc1	-0.2%	-3.7%	9.6%	1.6%	20µM*	-0.5%
C#CCOCCOCCOCCNc1nc(N2CCN(C(=O)CCCCCCCCCCNC(=O)[C@H](CCCCN)n3cc(CCO)nn3)CC2)nc(N2CCN(C(=O)CCCCCCCCCCNC(=O)[C@H](CCCN=C(N)N)n3cc(C[C@@H](C)CC)nn3)CC2)n1	14.5%	.	22.4µM*	?	?	.
COc1cc(NC(=O)c2nc(-c3ccncc3)no2)cc(OC)c1OC	-2.6%	.	-0.4%	.	-3.9%	-0.5%
COc1cc(/C=N/Nc2nc3ccccc3s2)cc([N+](=O)[O-])c1O	?	7.3%	44.7µM*	7.5%	?	?
Cc1c(C)c2ccc(OCC(=O)NC(Cc3ccc(Cl)cc3)C(=O)O)cc2oc1=O (stereo unspecified)	-2.7%	.	-10.6%	-3.3%	18.6%	-1.1%
CCc1ccc(/C(C)=N/NC(=O)CNC(=O)/C=C/c2ccco2)cc1	14.1µM*	.	44.7µM*	.	0.0%	.
Cc1cccc(C(=O)N2CCc3cc(CNC(=O)c4ccnn4C)ccc32)c1	-2.1%	.	17.2%	.	-5.0%	-2.1%
C(=C/c1nccc2c1[nH]c1ccccc12)/c1ccc2c(c1)OCO2	i	?	44.7µM*	5.5%	2.7%	-8.3%
COc1cccc(S(=O)(=O)NCc2ccc(C(=O)Nc3ccc(C)cc3)cc2)c1	0.6%	6.1%	-4.4%	-4.6%	-11.1%	-1.8%
CC(N)(Cc1ccc(O)c(O)c1)C(=O)O (stereo unspecified)	.	3.16µM*	.	1.12µM*	.	?
CCOC(=O)c1sc2nc3c(SCCC#N)cc(C(=O)c4cc(F)ccc4O)cn3c(=O)c2c1C	-0.4%	-3.6%	-12.6%	-5.9%	23.4%	-8.8%
CCOc1ccc2nc3cc(N=Nc4ccc(N)nc4N)ccc3c(N)c2c1	-22.1%	.	7.08µM*	.	-2.6%	.
COc1cccc(CNC(=O)c2ccc3c(c2)nc2n3CCC(C)C2)c1 (stereo unspecified)	-1.5%	.	13.8%	.	-3.3%	0.0%
